Laboratory results taken from PubChem BioAssay (EPA / NIEHS).
Records with an inconclusive call do not appear. Calls of active or inactive are those of the source. The calls were made as follows, unless noted: active = hit-call score of the fitted dose curve at least 0.9, where 1 is the maximum; inactive = score below 0.9.

Legend:
[1] = ACEA_ER_80hr: ACEA Biosciences xCELLigence Real-Time Cell Analysis on Estrogen Receptor Agonism for Proliferation (AID 2282667; active = hit-call score of the fitted dose curve at least 0.9, where 1 is the maximum); conditions: T47D proliferation, impedance (xCELLigence), 80 h
Procedure, shortened: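 Estrogen-driven proliferation is captured as electrode impedance in T47D cells 80 h after compound addition. Test articles ran at 8 concentrations, 1:4 dilutions from 100 uM final, in two replicate plates.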

[2] = ATG_CRE_CIS: Attagene CIS-FACTORIAL HepG2 Assay for human cAMP Responsive Element (CRE) binding protein 3 (AID 2282926); conditions: HepG2 CRE cis-reporter, Attagene multiplexed mRNA; actives raise or lower the signal
Procedure, shortened: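 Transfected HepG2 were treated for 24 hours, then RNA was extracted and reporter cDNA amplified with sequence-specific primers. Labelled fragments were separated by capillary electrophoresis, and the CRE signal was fitted bidirectionally with DMSO as baseline.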

[3] = molecular target: CCAAT/enhancer-binding protein beta (Homo sapiens) (UniProt P17676); assay: ATG_C_EBP_CIS: Attagene CIS-FACTORIAL HepG2 Assay for human CCAAT/Enhancer Binding Protein (C/EBP) beta (AID 2282927); conditions: HepG2 Attagene cis-factorial transcription factor reporter; actives raise or lower the signal
Sequence of CCAAT/enhancer-binding protein beta (Homo sapiens) (P17676 whole entry, looked up, the tested form may be a part): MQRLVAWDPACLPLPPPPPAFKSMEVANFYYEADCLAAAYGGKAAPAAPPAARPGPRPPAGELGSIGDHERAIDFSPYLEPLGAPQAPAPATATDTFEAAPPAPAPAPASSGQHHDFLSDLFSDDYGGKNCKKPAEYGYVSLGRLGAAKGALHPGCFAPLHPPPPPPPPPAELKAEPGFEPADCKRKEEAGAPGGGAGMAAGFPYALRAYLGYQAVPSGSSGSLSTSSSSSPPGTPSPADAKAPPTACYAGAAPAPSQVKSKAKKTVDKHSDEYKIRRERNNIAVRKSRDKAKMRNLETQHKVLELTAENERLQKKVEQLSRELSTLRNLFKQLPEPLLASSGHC
Procedure, shortened: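 Endogenous C/EBPb-driven reporter transcripts measured in transfected human HepG2 cells at 24 h via RT-PCR and capillary electrophoresis of labelled fragments. Activity fitted in both directions relative to DMSO baseline.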

[4] = ATG_CMV_CIS: Attagene CIS-FACTORIAL HepG2 Assay for human CMV (Internal Marker) (AID 2282928); conditions: HepG2 CMV promoter reporter, transcription factor profiling; actives raise or lower the signal;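 also: endpoint acts as a background internal control marker rather than a target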
Procedure, shortened: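 Endogenous transcription factor activity read in HepG2 via transfected cis-promoter reporter units. After 24 h dosing, reporter mRNA measured by RT-PCR/capillary electrophoresis; gain or loss of signal fit relative to DMSO.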

[5] = ATG_DR4_LXR_CIS: Attagene CIS-FACTORIAL HepG2 Assay for human Liver X Receptor (LXR), DR4 submotif (AID 2282929); conditions: HepG2 Attagene DR4 cis-reporter, mRNA transcription; actives raise or lower the signal
Procedure, shortened: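 HepG2, transient MRTU transfection, cis-element (DR4) promoter; 24 h compound exposure; total RNA → oligo(dT) RT → PCR → 6-FAM primer extension → HpaI cut → CE. Gain/loss vs DMSO, bidirectional fit.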

[6] = molecular target: Aryl hydrocarbon receptor (Homo sapiens) (UniProt P35869); assay: ATG_Ahr_CIS: Attagene CIS-FACTORIAL HepG2 Assay for human Aryl Hydrocarbon Receptor (Ahr) (AID 2282930); conditions: HepG2 AhR cis-factorial reporter transcription; actives raise or lower the signal
Sequence of Aryl hydrocarbon receptor (Homo sapiens) (P35869 whole entry, looked up): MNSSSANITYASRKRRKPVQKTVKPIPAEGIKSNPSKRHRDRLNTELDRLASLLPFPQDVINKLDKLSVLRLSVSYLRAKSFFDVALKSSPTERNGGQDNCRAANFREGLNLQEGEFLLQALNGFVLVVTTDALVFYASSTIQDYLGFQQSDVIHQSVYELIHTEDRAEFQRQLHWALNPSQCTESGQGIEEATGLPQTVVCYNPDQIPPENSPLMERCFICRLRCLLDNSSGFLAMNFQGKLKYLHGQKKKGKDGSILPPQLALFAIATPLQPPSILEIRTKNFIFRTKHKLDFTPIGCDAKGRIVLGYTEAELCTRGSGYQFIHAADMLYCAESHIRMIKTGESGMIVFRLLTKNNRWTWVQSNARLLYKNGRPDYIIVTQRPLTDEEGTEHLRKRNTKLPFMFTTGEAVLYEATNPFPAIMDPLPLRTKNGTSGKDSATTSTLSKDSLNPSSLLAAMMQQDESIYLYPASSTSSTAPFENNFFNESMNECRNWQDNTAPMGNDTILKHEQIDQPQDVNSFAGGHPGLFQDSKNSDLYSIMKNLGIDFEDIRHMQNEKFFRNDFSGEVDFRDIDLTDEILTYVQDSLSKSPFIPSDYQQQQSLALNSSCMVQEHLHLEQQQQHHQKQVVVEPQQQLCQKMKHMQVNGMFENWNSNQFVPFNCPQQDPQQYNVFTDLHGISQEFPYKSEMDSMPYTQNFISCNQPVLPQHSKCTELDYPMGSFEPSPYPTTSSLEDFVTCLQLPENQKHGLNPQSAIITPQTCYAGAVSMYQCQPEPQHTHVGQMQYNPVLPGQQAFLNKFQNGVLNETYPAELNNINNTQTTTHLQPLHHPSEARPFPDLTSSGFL
Procedure, shortened: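 Reporter mRNA levels, quantified by RT-PCR and fluorescent capillary electrophoresis, reflect endogenous AhR transcriptional activity in HepG2 cells carrying transfected cis-promoter reporter constructs. Readout at 24 h post-dose; gain or loss fitted against DMSO baseline.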

[7] = ATG_AP_1_CIS: Attagene CIS-FACTORIAL HepG2 Assay for human Activator Protein 1 (AP-1) (AID 2282931); conditions: HepG2 Attagene cis-factorial AP-1 reporter mRNA; actives raise or lower the signal
Procedure, shortened: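 Transient MRTU transfection of HepG2 → 24 h chemical treatment → RNA isolation, RT-PCR, 6-FAM labelling, HpaI digest → capillary electrophoresis. Fit: bidirectional, DMSO negative control.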

[8] = ATG_BRE_CIS: Attagene CIS-FACTORIAL HepG2 Assay for human Bone Morphogenetic Protein (BMP) Response Element (BRE) (AID 2282933); conditions: HepG2 BMP response element reporter, Attagene transcription factor profiling; actives raise or lower the signal
Procedure, shortened: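 Gain- or loss-of-signal was derived by bidirectional fitting against DMSO controls. The signal came from reporter mRNA, measured by RT-PCR and capillary electrophoresis, in HepG2 cells transiently carrying multiple reporter units and dosed for 24 h.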

[9] = molecular target: Retinoic acid receptor alpha (Homo sapiens) (UniProt P10276); assay: ATG_DR5_RAR_CIS: Attagene CIS-FACTORIAL HepG2 Assay for human Retinoic Acid Receptor Alpha (RARE), DR5 submotif (AID 2282934); conditions: HepG2 Attagene cis-factorial RARE DR5 reporter, mRNA; actives raise or lower the signal;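 as to AC50: reporter responds to endogenous RAR alpha beta and gamma in HepG2 not RARA alone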
Sequence of Retinoic acid receptor alpha (Homo sapiens) (P10276 whole entry, looked up): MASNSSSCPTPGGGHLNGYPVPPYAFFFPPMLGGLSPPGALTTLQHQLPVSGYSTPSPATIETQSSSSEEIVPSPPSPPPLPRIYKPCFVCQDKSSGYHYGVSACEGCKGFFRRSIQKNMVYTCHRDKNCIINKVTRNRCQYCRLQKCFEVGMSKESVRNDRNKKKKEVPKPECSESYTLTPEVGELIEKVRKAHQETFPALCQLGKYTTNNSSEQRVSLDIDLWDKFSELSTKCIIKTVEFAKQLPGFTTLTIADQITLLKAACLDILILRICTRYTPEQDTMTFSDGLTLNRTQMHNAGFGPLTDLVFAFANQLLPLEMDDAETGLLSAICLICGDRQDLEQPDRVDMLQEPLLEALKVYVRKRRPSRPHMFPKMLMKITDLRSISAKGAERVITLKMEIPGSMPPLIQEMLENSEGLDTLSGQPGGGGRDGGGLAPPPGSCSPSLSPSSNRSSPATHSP
Procedure, shortened: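 Reporter transcripts from a DR5-regulated unit, measured via RT-PCR plus capillary electrophoresis, reflect endogenous RAR activity in transiently transfected human HepG2 liver cells. Exposure lasted 24 h; gain or loss of signal scored against DMSO.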

[10] = molecular target: Transcription factor E2F1 (Homo sapiens) (UniProt Q01094); assay: ATG_E2F_CIS: Attagene CIS-FACTORIAL HepG2 Assay for human E2F Transcription Factor 1 (AID 2282935); conditions: HepG2 Attagene cis-reporter, E2F reporter RNA transcripts; actives raise or lower the signal
Sequence of Transcription factor E2F1 (Homo sapiens) (Q01094 whole entry, looked up): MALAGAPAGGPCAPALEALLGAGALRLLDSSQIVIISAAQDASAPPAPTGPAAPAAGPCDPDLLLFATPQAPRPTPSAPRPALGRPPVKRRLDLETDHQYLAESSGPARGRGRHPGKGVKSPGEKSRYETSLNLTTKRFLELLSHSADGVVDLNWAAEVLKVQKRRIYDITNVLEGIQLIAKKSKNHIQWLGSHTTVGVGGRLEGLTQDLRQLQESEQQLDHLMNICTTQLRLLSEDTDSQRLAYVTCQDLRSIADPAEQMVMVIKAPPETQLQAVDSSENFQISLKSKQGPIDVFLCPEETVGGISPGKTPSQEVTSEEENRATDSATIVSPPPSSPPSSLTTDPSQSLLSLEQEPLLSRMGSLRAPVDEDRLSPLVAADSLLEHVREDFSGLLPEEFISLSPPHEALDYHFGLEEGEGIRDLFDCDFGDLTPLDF
Procedure, shortened: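 Cis-element reporter mRNA induction in transiently transfected HepG2, 24 h exposure. Activity fitted in both directions relative to DMSO negative control.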

[11] = ATG_E_Box_CIS: Attagene CIS-FACTORIAL HepG2 Assay for human Enhancer Box (E-box) (AID 2282936); conditions: HepG2 E-box cis-reporter transcription, actives raise or lower the signal
Procedure, shortened: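 Cells: HepG2 (human liver), transient MRTU transfection. Exposure 24 h. RNA → oligo(dT) RT → PCR → 6-FAM label → HpaI → CE. Activity fitted both directions relative to DMSO.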

[12] = ATG_M_61_CIS: Attagene CIS-FACTORIAL HepG2 Assay for M61 Transcription Factor (Internal Marker) (AID 2282937); conditions: HepG2 Attagene CIS-FACTORIAL M61 internal marker reporter; actives raise or lower the signal
Procedure, shortened: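 Human liver HepG2, transient MRTU transfection (cis promoter elements), 24 h compound. Total RNA → oligo(dT) RT → PCR → FAM label → HpaI → CE. Internal background marker; bidirectional fitting, DMSO = baseline.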

[13] = ATG_EGR_CIS: Attagene CIS-FACTORIAL HepG2 Assay for human Early Growth Response 1 (EGR1) (AID 2282938); conditions: HepG2 Attagene CIS-FACTORIAL EGR reporter mRNA; actives raise or lower the signal
Procedure, shortened: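 Transient transfection of human HepG2 with multiple cis-regulated reporter units, chemical exposure 24 h, total RNA isolated. Reverse transcription, PCR, fluorescent labelling and capillary electrophoresis quantify reporter transcripts; activity fitted bidirectionally against DMSO.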

[14] = ATG_M_19_CIS: Attagene CIS-FACTORIAL HepG2 Assay for M19 Transcription Factor (Internal Marker) (AID 2282939); conditions: HepG2 Attagene CIS-FACTORIAL M19 internal marker reporter; actives raise or lower the signal
Procedure, shortened: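 Following a 24 h exposure, RNA from transfected HepG2 cells was reverse-transcribed, PCR-amplified with reporter-specific primers, end-labelled with 6-FAM and HpaI-digested before capillary separation. Values represent gain or loss versus DMSO.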

[15] = ATG_ERE_CIS: Attagene CIS-FACTORIAL HepG2 Assay for Estrogen Response Element (ERE) (AID 2282940); conditions: HepG2 ERE cis-reporter, Attagene RNA transcript; actives raise or lower the signal
Procedure, shortened: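 HepG2, transient cis-reporter units, 24 h exposure. RNA isolated, oligo(dT) RT, reporter-specific PCR, FAM extension, HpaI cut, CE detection. Gain/loss-of-signal vs DMSO.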

[16] = ATG_Ets_CIS: Attagene CIS-FACTORIAL HepG2 Assay for human Erythroblast Transformation Specific (ETS) (AID 2282941); conditions: HepG2 ETS cis-reporter transcription, actives raise or lower the signal
Procedure, shortened: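 Steps: transfect HepG2 with multiple reporter units; treat compound 24 h; isolate RNA, DNase-treat, reverse-transcribe; PCR-amplify, label with 6-FAM, digest with HpaI; separate by capillary electrophoresis. Activity fitted both directions versus DMSO.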

[17] = molecular target: Hepatocyte nuclear factor 3-beta (Homo sapiens) (UniProt Q9Y261); assay: ATG_FoxA2_CIS: Attagene CIS-FACTORIAL HepG2 Assay for human Forkhead box A2 (FOXA2) (AID 2282942); conditions: HepG2 cis-reporter transcription factor activity, 24 h; actives raise or lower the signal
Sequence of Hepatocyte nuclear factor 3-beta (Homo sapiens) (Q9Y261 whole entry, looked up): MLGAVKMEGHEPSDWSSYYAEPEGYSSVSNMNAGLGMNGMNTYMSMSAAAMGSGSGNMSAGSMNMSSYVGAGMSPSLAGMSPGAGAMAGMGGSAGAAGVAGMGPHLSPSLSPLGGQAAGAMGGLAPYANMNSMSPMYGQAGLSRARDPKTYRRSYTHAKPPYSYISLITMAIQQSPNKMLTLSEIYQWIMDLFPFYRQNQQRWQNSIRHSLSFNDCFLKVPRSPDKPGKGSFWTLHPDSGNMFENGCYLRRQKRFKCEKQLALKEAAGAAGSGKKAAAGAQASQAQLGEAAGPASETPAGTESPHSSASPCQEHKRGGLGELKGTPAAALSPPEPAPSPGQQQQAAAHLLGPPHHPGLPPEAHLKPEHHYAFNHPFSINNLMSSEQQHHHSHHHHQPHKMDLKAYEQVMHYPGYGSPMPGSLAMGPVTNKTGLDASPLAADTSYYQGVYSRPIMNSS
Procedure, shortened: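 Transient MRTU transfection of HepG2 liver cells; 24 h treatment; total RNA → oligo(dT) RT → PCR → FAM primer extension → HpaI cut → CE. Bidirectional fit vs DMSO.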

[18] = ATG_FoxO_CIS: Attagene CIS-FACTORIAL HepG2 Assay for human Forkhead box O (FoxO) (AID 2282943); conditions: HepG2 Attagene cis-reporter, FoxO element, mRNA; actives raise or lower the signal
Procedure, shortened: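 Endogenous transcription factor activity read from multiplexed cis-promoter reporter transcripts in transiently transfected HepG2, 24 h after dosing. Reporter RNA measured via RT-PCR plus capillary electrophoresis of FAM-labeled products; gain or loss relative to DMSO.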

[19] = ATG_GATA_CIS: Attagene CIS-FACTORIAL HepG2 Assay for human GATA Binding Protein (AID 2282944); conditions: HepG2 GATA cis-element reporter, Attagene multiplex mRNA; actives raise or lower the signal
Procedure, shortened: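 DMSO serves as negative control and baseline for bidirectional fitting of reporter mRNA changes. HepG2 cells bearing transiently transfected cis-promoter reporters were exposed 24 h; transcripts detected via RT-PCR and capillary electrophoresis.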

[20] = ATG_AP_2_CIS: Attagene CIS-FACTORIAL HepG2 Assay for human Activator Protein 2 (AP-2) (AID 2282932); conditions: HepG2 AP-2 cis-reporter, Attagene transcription factor profiling; actives raise or lower the signal
Procedure, shortened: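 HepG2, transient MRTU transfection, cis-regulated reporters; 24 h compound exposure; RNA isolated, RT-PCR, 6-FAM labelling, HpaI digest, CE fluorescence. DMSO = negative control/baseline, bidirectional fit.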

Measured: AC50

Nc1cccnc1N
active: [5] 53.5 µM | [6] 27.4 µM | [7] 16.7 µM | [9] 65.8 µM
not listed: [20]
inactive: all other assays above

Brc1ccccn1
not listed: [11] | [14] | [20]
inactive: all other assays above

CCC(Cc1c(I)cc(I)c(N)c1I)C(=O)O (centres undefined)
active: [1] 15.5 µM | [4] 62.6 µM | [7] 64.6 µM
not listed: [15] | [20]
inactive: all other assays above

O=C(c1ccccc1)c1ccc(O)cc1O
active: [1] 1.88 µM | [4] 123 µM | [15] 1.72 µM
not listed: [6]
inactive: all other assays above

CC(C)C(=O)OCc1ccccc1
not listed: [6]
inactive: all other assays above

CCN=C1C=CC(=C(c2ccc(N(CC)CC)cc2)c2ccc(N(CC)CC)cc2)c2ccccc21
active: [2] 1.17 µM | [3] 0.0334 µM | [4] 0.905 µM | [5] 0.655 µM | [6] 0.0482 µM | [7] 0.191 µM | [8] 0.0688 µM | [11] 2.01 µM | [13] 0.78 µM
not listed: [14] | [20]
inactive: all other assays above

CCCCC(CC)COC(=O)c1ccc(N(C)C)cc1 (centres undefined)
active: [4] 53.9 µM | [5] 64.7 µM | [7] 61.7 µM | [8] 46.7 µM | [15] 9.36 µM
not listed: [20]
inactive: all other assays above
